Assay results taken from PubChem BioAssay (NCATS).
Inconclusive results are not listed. A call without a number means that no potency is given here. The source made the active and inactive calls. Unless noted, calls follow the shape of the dose curve; as a rule, active = well fitted curve in the direction sought with a large enough effect; inconclusive = small, poorly fitted or top-dose-only effect, or another doubt; inactive = no such curve, though single readings can be large; an effect the other way counts as inactive or inconclusive.

Columns and labels:
[1] = Cell Viability - Hek293 (AID 427;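 active = compounds whose dose-response curve shows a full or clear partial loss of cell viability, called from curve shape rather than a numeric limit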;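 also: potency is read from the fitted curve at half-maximal effect; cells exposed to compound for 40 hours at 37 °C before reading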); settings: qHTS
Method in brief: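 qHTS, human embryonic kidney (adenovirus-transformed) cells; 40 hr cpd, 37 °C; CellTiter-Glo ATP luminescence. Norm: DMSO = 0, 100 uM tamoxifen = 100% inhibition. Hill-fit AC50.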

[2] = Cell Viability - SK-N-SH (AID 435; calls by dose curve; also: potency is read from the fitted curve at half-maximal effect); settings: SK-N-SH neuroblastoma cell viability qHTS
Method in brief: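 qHTS cytotoxicity: CellTiter-Glo ATP luminescence after 40 h compound exposure of human neuroblastoma SK-N-SH cells at 37 °C. AC50 derived by Hill-equation fitting, with DMSO as basal and 100 uM tamoxifen as full inhibition.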

[3] = Cell Viability - N2a (AID 540); settings: N2a mouse neuroblastoma cell viability; activity change, negative = cytotoxicity: at 92.2 µM (top of the series); also: nearly all actives have a fitted effect of over 45% in size; also: potency is read from the fitted curve at half-maximal effect
Method in brief: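 Mouse neuroblastoma N2a cells, 1500/well, exposed to compounds 40 h at 37 °C in complete medium. Viability measured as cellular ATP by CellTiter-Glo luminescence; AC50 from Hill fits of concentration-response.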

[4] = Cell Viability - SH-SY5Y (AID 544); settings: SH-SY5Y neuroblastoma cell viability; viability change, negative = cytotoxic: at 92.2 µM (top of the series); also: nearly all actives have a fitted effect of over 55% in size; also: potency is read from the fitted curve at half-maximal effect
Method in brief: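 SH-SY5Y human neuroblastoma cells (1500/well) incubated 5 h, then compound-treated 40 h at 37 °C in complete medium. Viability read as intracellular ATP by CellTiter-Glo luminescence after 20 min; AC50 from Hill-equation fits of qHTS concentration-response.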

[5] = Cell Viability - Renal Proximal Tubule (AID 545); settings: renal proximal tubule cells viability, primary cells of rat origin; activity change, negative = cytotoxicity: at 91.7 µM (top of the series); also: nearly all actives have a fitted effect of over 40% in size; also: potency is read from the fitted curve at half-maximal effect
Method in brief: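 Viability taken as intracellular ATP (CellTiter-Glo luminescence) after 40 hr, 37 °C compound treatment of primary proximal tubule cells from rat kidney, 1000 cells/well; Hill-equation fits of qHTS concentration-response data gave AC50.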

[6] = Cell Viability - LYMP2-001 (AID 921); settings: LYMP2-001 lymphoblastoid cell viability; series mostly up to 92.2 µM; also: nearly all actives have a fitted effect of over 70% in size; also: potency is read from the fitted curve at half-maximal effect
Method in brief: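 Cellular ATP loss read by luciferase luminescence after 24 h compound exposure at 37 C in complete medium. LYMP2-001 lymphoblastoid cells, 2500/well; qHTS concentration-response data fitted with Hill equation for AC50.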

[7] = MultiTox-Fluor Cytotoxicity Assay - LYMP1-002 - Dead Cells (AID 960); settings: LYMP1-002 lymphoblastoid cells, dead-cell protease fluorescence; series mostly up to 46.1 µM; also: nearly all actives have a fitted effect of over 60% in size; also: potency is read from the fitted curve at half-maximal effect
Method in brief: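 Human lymphoblastoid LYMP1-002 cells, 2500/well, treated 16 h at 37 C; dead-cell protease cleavage of bis-AAF-R110 read by fluorescence (485/520); normalized to DMSO and 15 uM tetraoctylammonium bromide; AC50 from Hill fit.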

[8] = Cell Viability - LYMP2-005 (AID 967); settings: LYMP2-005 lymphoblastoid cell viability; series mostly up to 92.2 µM; also: potency is read from the fitted curve at half-maximal effect
Method in brief: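 LYMP2-005 human lymphoblastoid cells (2500/well) were treated with compounds for 24 h at 37 C. Intracellular ATP was then measured by CellTiter-Glo luminescence after 30 min at room temperature. AC50 values came from Hill-equation fits of qHTS concentration-response data.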

[9] = Cell Viability - LYMP2-009 (AID 968); settings: LYMP2-009 lymphoblastoid cell viability; series mostly up to 92.2 µM; also: nearly all actives have a fitted effect of over 55% in size; also: potency is read from the fitted curve at half-maximal effect
[10] = Cell Viability - LYMP2-015 (AID 971); settings: LYMP2-015 lymphoblastoid cell viability; series mostly up to 92.2 µM; also: nearly all actives have a fitted effect of over 55% in size; also: potency is read from the fitted curve at half-maximal effect
Method in brief: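 LYMP2-015 human lymphoblastoid cells (2500/well) in complete medium, compound-treated 24 h at 37 C; viability read as cellular ATP by CellTiter-Glo luminescence after 30 min at room temperature. AC50 from Hill-equation fits of qHTS concentration-response data.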

[11] = Cell Viability - LYMP2-017 (AID 972); settings: LYMP2-017 lymphoblastoid cell viability; series mostly up to 92.2 µM; also: nearly all actives have a fitted effect of over 55% in size; also: potency is read from the fitted curve at half-maximal effect
Method in brief: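 LYMP2-017 human lymphoblastoid cells (2500/well) settled 5 hr at 37 C, then exposed to compound 24 hr at 37 C in complete medium. Viability taken as intracellular ATP by CellTiter-Glo luminescence after 30 min at RT; AC50 from Hill fits.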

[12] = Cell Viability - LYMP2-019 (AID 973); settings: LYMP2-019 lymphoblastoid cell line viability; series mostly up to 92.2 µM; also: nearly all actives have a fitted effect of over 55% in size; also: potency is read from the fitted curve at half-maximal effect
Method in brief: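 Human lymphoblastoid LYMP2-019 cells (2500/well) preincubated 5 h at 37 C, then treated 24 h at 37 C in complete medium. Viability by CellTiter-Glo ATP luminescence after 30 min at room temperature; AC50 from Hill fits.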

[13] = Cell Viability - LYMP2-010 (AID 981); settings: LYMP2-010 lymphoblastoid cell viability, qHTS; series mostly up to 92.2 µM; also: nearly all actives have a fitted effect of over 55% in size; also: potency is read from the fitted curve at half-maximal effect
Method in brief: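 Human lymphoblastoid LYMP2-010 cells (2500/well) treated 24 h at 37 C in complete medium; viability read as intracellular ATP by CellTiter-Glo luminescence. AC50 from Hill fits of concentration-response data; tetraoctylammonium bromide positive control.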

[14] = qHTS assay for small molecule agonists of retinoid X receptor alpha signaling (AID 588544; calls by dose curve); settings: HEK293T RXRa-UAS-bla, beta-lactamase reporter, 18 h; 530 nm emission
[15] = molecular target: Retinoic acid receptor RXR-alpha (Homo sapiens) (UniProt P19793); assay: as above; settings: HEK293T RXRa-UAS-bla, beta-lactamase reporter, 18 h; series mostly up to 76.7 µM
[16] = molecular target: Thyroid hormone receptor beta (Homo sapiens) (UniProt P10828); assay: qHTS assay for small molecule agonists of thyroid hormone receptor beta signaling (AID 588545; calls by dose curve); settings: TR-UAS-bla GripTite HEK 293, beta-lactamase ratio, agonist mode, 18 h; series mostly up to 76.7 µM
Method in brief: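 Beta-lactamase reporter activity under TR response element control is measured in HEK 293 cells after 18 hrs compound exposure. Signal is ratiometric CCF4 fluorescence, 460/530 nm.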

[17] = qHTS assay for small molecule agonists of the antioxidant response element (ARE) signaling pathway measured by Nrf2-dependant transcriptional activity (AID 720636; active = well fitted curve in the direction sought with a large enough effect in the repeat runs; an effect the other way counts as inactive or inconclusive;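 also: HepG2 cells with an ARE-driven luciferase reporter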); settings: ARE-luc HepG2, Nrf2 luciferase reporter, 16 h; series mostly up to 92.4 µM
Method in brief: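 In HepG2 cells engineered with an Nrf2-responsive luciferase gene, ARE induction was quantified as luminescence after 16 hr compound treatment at 37 C.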

[18] = molecular target: Nuclear receptor subfamily 1 group I member 2 (Rattus norvegicus) (UniProt Q9R1A7); assay: qHTS assay for small molecule activators of the rat pregnane X receptor (rPXR) signaling pathway (AID 651751; call rule not given here); settings: rPXR reporter cells, luciferase (One-Glo), 24 h
[19] = qHTS assay for small molecule disruptors of the mitochondrial membrane potential - 1 hr assay (AID 651754; calls by dose curve; also: nearly all actives have a fitted effect of over 35% in size); settings: series mostly up to 92.2 µM
Method in brief: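 HepG2 cells, attached overnight, were exposed to compound for 1 hr at 37C, then stained 30 min with a potentiometric dye. Ratio of red aggregate (590nm) to green monomer (535nm) fluorescence reports membrane potential; collapse shifts signal toward green.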

[20] = qHTS assay for small molecule disruptors of the mitochondrial membrane potential - 5 hr assay (AID 651755; calls by dose curve; also: nearly all actives have a fitted effect of over 40% in size); settings: JC-1-type ratio dye; series mostly up to 92.2 µM
Method in brief: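 HepG2, 2,000 cells/well, overnight attach; cpd or DMSO 5 hr, 37C/5% CO2; Mito-MPS 30 min 37C; fluor 490/535 + 540/590 nm.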

Sequence of Nuclear receptor subfamily 1 group I member 2 (Rattus norvegicus) (Q9R1A7 whole entry, looked up): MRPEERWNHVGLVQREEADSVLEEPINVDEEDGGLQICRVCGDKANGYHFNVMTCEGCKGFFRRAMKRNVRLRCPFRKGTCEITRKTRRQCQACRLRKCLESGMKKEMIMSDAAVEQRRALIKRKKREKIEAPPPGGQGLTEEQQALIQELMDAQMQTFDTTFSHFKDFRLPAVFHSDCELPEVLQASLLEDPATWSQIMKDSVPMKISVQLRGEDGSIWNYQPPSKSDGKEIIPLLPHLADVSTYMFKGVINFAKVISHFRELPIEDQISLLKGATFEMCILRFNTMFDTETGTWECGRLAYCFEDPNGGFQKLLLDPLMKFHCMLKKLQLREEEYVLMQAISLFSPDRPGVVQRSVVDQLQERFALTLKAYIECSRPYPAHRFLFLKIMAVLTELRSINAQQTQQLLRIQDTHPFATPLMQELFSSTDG
Sequence of Thyroid hormone receptor beta (Homo sapiens) (P10828 whole entry, looked up): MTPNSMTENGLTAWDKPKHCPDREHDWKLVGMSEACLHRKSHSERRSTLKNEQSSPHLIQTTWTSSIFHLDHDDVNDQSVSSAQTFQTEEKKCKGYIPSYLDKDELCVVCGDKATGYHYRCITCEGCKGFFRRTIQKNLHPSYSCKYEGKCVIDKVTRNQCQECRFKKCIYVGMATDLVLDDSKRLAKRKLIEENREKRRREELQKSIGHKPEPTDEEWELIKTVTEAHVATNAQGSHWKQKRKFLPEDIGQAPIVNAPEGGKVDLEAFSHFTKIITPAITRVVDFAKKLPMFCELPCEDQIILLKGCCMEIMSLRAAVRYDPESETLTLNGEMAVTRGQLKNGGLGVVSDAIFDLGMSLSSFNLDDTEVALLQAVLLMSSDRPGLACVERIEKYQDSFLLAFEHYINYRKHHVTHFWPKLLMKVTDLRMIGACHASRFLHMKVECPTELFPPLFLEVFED
Sequence of Retinoic acid receptor RXR-alpha (Homo sapiens) (P19793 whole entry, looked up): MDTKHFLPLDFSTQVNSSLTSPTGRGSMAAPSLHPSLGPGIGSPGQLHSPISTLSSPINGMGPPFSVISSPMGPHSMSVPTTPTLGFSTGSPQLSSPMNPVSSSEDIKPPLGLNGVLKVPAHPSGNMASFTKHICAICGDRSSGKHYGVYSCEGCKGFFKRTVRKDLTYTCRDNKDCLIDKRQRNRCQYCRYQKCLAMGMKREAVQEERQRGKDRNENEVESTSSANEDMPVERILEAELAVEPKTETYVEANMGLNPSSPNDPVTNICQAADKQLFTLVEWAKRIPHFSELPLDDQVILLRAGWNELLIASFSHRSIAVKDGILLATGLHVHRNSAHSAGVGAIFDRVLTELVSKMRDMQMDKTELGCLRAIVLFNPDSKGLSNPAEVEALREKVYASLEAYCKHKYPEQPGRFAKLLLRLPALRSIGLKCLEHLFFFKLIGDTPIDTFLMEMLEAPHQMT

In the case of `Brc1ccc(-c2ccccc2)cc1`, the Potency [1] is reported as > 92 µM (inactive), the Potency [2] is reported as > 92 µM (inactive) and the activity change, negative = cytotoxicity [3] is reported as -19.3% (inactive). For the same molecule, the Potency [4] was “inactive”, the Potency [5] was “inactive” and the Potency [6] was “inactive”. For the same molecule, the Potency [7] was “inactive”, the Potency [8] was “inactive” and the Potency [9] was “inactive”. The Potency [10] was “inactive”, the Potency [11] was “inactive” and the Potency [12] was “inactive”. The Potency [13] was “inactive”, the max response [14] was 4.33% and the Potency [15] was “inactive”. The Potency [16] was “inactive”, the Potency [17] was “inactive” and the max response [18] was 1.6% (inactive).

With `Cc1c(N)cccc1Cl` the Potency [1] was > 92 µM (inactive), the Potency [2] was > 92 µM (inactive) and the activity change, negative = cytotoxicity [3] was -8.37% (inactive). The Potency [4] was “inactive”, the Potency [5] was “inactive” and the Potency [6] was “inactive”. The Potency [7] was “inactive”, the Potency [8] was “inactive” and the Potency [9] was “inactive”. The Potency [10] was “inactive”, the Potency [11] was “inactive” and the Potency [12] was “inactive”. For the same molecule, the Potency [13] was “inactive”, the max response [14] was 8.41% and the Potency [15] was “inactive”. The Potency [16] was “inactive”, the Potency [19] was “inactive” and the Potency [20] was “inactive”. The Potency [17] was “inactive” and the max response [18] was 7.66% (inactive).

In the case of `C/C(Cl)=C/CCl`, the Potency [1] is reported as > 92 µM (inactive), the Potency [2] is reported as > 92 µM (inactive) and the activity change, negative = cytotoxicity [3] is reported as -6.1% (inactive). For the same molecule, the Potency [4] was “inactive”, the Potency [5] was “inactive” and the Potency [6] was “inactive”. The Potency [8] was “inactive”, the Potency [9] was “inactive” and the Potency [10] was “inactive”. The Potency [11] was “inactive”, the Potency [12] was “inactive” and the Potency [13] was “inactive”. For the same molecule, the max response [14] was -5.41%, the Potency [15] was “inactive” and the Potency [16] was “inactive”. The Potency [19] was “inactive”, the Potency [20] was “inactive” and the Potency [17] was “inactive”. The max response [18] was -2.47% (inactive).

For `CC(=O)OCc1ccc2c(c1)OCO2`, the Potency [1] was > 92 µM (inactive), the Potency [2] was > 92 µM (inactive) and the activity change, negative = cytotoxicity [3] was -15.3% (inactive). For the same molecule, the Potency [4] was “inactive”, the Potency [5] was “inactive” and the Potency [6] was “inactive”. For the same molecule, the Potency [7] was “inactive”, the Potency [9] was “inactive” and the Potency [10] was “inactive”. For the same molecule, the Potency [11] was “inactive”, the Potency [12] was “inactive” and the Potency [13] was “inactive”. For the same molecule, the max response [14] was 17.8%, the Potency [15] was “inactive” and the Potency [16] was “inactive”. For the same molecule, the Potency [19] was “inactive”, the Potency [20] was “inactive” and the Potency [17] was “inactive”. The max response [18] was -6.58% (inactive).

With `CC1=C(/C=C/C(C)=C/C=C/C(C)=C/C=O)C(C)(C)CCC1` the Potency [1] was 53.9 µM (active), the Potency [2] was 42.3 µM (active) and the Potency [3] was 31.6 µM (active). The Potency [4] was 25.1 µM (active), the Potency [5] was 15.8 µM (active) and the Potency [6] was 39.8 µM (active). For the same molecule, the Potency [7] was 31.6 µM (active), the Potency [8] was 39.8 µM (active) and the Potency [9] was 39.8 µM (active). For the same molecule, the Potency [10] was 39.8 µM (active), the Potency [11] was 39.8 µM (active) and the Potency [12] was 50.1 µM (active). The Potency [13] was 31.6 µM (active), the Potency [16] was “inactive” and the Potency [19] was “inactive”. The Potency [20] was “inactive”.

For `CCNC(=S)NCC`, the Potency [1] was > 92 µM (inactive), the Potency [2] was > 92 µM (inactive) and the activity change, negative = cytotoxicity [3] was -22% (inactive). For the same molecule, the Potency [4] was “inactive”, the Potency [5] was “inactive” and the Potency [6] was “inactive”. For the same molecule, the Potency [7] was “inactive”, the Potency [8] was “inactive” and the Potency [9] was “inactive”. The Potency [10] was “inactive”, the Potency [11] was “inactive” and the Potency [12] was “inactive”. For the same molecule, the Potency [13] was “inactive”, the max response [14] was -2.72% and the Potency [15] was “inactive”. The Potency [19] was “inactive”, the Potency [20] was “inactive” and the Potency [17] was “inactive”. For the same molecule, the max response [18] was -0.653% (inactive).

For `C/C=C1/C(=O)C[C@H]2[C@@H]3CCC4=CC(=O)CC[C@]4(C)[C@H]3CC[C@]12C`, the Potency [4] was 25.1 µM (active), the Potency [6] was 50.1 µM (active) and the Potency [7] was 31.6 µM (active). For the same molecule, the Potency [8] was “inactive”, the Potency [11] was 50.1 µM (active) and the Potency [13] was 39.8 µM (active). The Potency [16] was “inactive”, the Potency [19] was “inactive” and the Potency [20] was “inactive”.
